# Reference: PubChem BioAssay AID686978 (National Center for Advancing Translational Sciences (NCATS), 2013)
# The whole screen tested about 420,000 compounds, of which about 64,000 (15%) were called active. Inconclusive results (about 27%) are left out. Calls follow the shape of the dose curve; as a rule, active = well fitted inhibition curve with a large enough effect; inconclusive = small, poorly fitted or top-dose-only effect; inactive = flat fitted curve, though single readings scatter. Only a sample is shown. Entries that show only a call come without a potency.
# Test: qHTS for Inhibitors of human tyrosyl-DNA phosphodiesterase 1 (TDP1): qHTS in cells in absence of CPT; also: nearly all actives have a fitted effect of over 55% in size
# Settings: DT40 Tdp1-/- hTDP1 cells, no CPT, ATP luminescence, 48 h; activity change, negative = growth inhibition: at 46.2 µM (top of the series)
# Outline: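 Compound effects on proliferation are scored in DT40 Tdp1-/-;hTDP1 cells in the absence of CPT. ATP levels (CellTiter-Glo luminescence) are recorded after a ≥48 hr, 37 °C incubation.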
# Potency is read from the fitted curve at half-maximal effect.
row,Compound,Potency
1,Cc1cc(OCCCC(=O)NCCN2C(=O)S/C(=C\c3cccnc3)C2=O)ccc1Cl,4.61 µM (active)
2,O=C(c1cnccn1)N1CCN(S(=O)(=O)c2cccc(Cl)c2)CC1,inactive
3,O=C(Nc1ccc2c(c1)OCCO2)C1c2ccccc2OCC(=O)N1Cc1ccccn1 (configuration not stated),inactive
4,Nc1ccc(S(=O)(=O)NC(=O)c2ccccc2)cc1,inactive
5,Fc1cccc(Cl)c1CSc1ccc(-c2ccco2)nn1,inactive
6,CCCc1nc2ccccc2c(=O)n1/N=C/c1ccc(O)c(O)c1,16.4 µM (active)
7,COc1ccc(OCC(=O)Nc2nnc(-c3ccco3)s2)cc1,inactive
8,O=C(CCC(=O)N1CCCC1)Nc1ccc([N+](=O)[O-])cc1,inactive
9,O=C1OCC2=C1C(c1ccc(Cl)cc1)c1cc3c(cc1O2)OCO3 (configuration not stated),16.4 µM (active)
10,Cc1cccn2c(=O)c3cc(C(=O)NCCN4CCOCC4)c(=N)n(Cc4cccnc4)c3nc12,8.2 µM (active)
11,COc1cc(/C=C(\C#N)C(=O)Nc2ccc3ccccc3c2)c([N+](=O)[O-])cc1OC,inactive
12,CCSc1nnc(NC(=O)Cc2ccccc2OC)s1,inactive
13,CC(C)(C)C(=O)/C(C#N)=C/c1ccc(O)cc1,inactive
14,Cc1cccc(NC(=O)CCN2CC(C)CC(C)C2)c1 (configuration not stated),inactive
15,CC(=O)Nc1ccc(S(=O)(=O)N2CCCC2C(=O)O)cc1 (configuration not stated),inactive
16,COc1ccc(-c2ccc(=O)n(CC(=O)Nc3ccc(Br)cc3F)n2)cc1,inactive
17,CCOC(=O)c1cc(-c2nnc(-c3cc(OC)c(OC)c(OC)c3)o2)c(C)nc1C,16.4 µM (active)
18,O=C(OCc1ccccc1F)c1ccc2c(c1)OCCO2,inactive
19,COc1ccc(OC)c(NC(=O)Cc2cccs2)c1,inactive
20,CS(=O)(=O)N1CCN(c2cccc(Cl)n2)CC1,inactive
21,C=Cn1cc[n+](CC(=O)c2ccc(OC)c(OC)c2)c1,inactive
22,CCCOc1ccc(NC(=O)C2CCCNC2=O)cc1 (configuration not stated),inactive
23,COc1cccc(CNC(=O)c2nnn(CC(=O)Nc3cc(C)ccc3C)c2N)c1,inactive

row,Compound,Potency
1,CC(OC(=O)c1ccc(Cl)cc1O)C(=O)NCCC1=CCCCC1 (configuration not stated),inactive
2,Fc1ccc(CSc2nc(NCc3ccccc3)c3ccccc3n2)cc1,16.4 µM (active)
3,COC(=O)c1nc(NC(=O)c2ccc(Cl)cc2)n[nH]1,inactive
4,O=C(Nc1cccnc1)c1ccc2c(c1)OCO2,inactive
5,Cc1cccc(NC(c2cccc(F)c2)c2ccc3ccc(C)nc3c2O)n1 (configuration not stated),5.8 µM (active)
6,Cc1ccc(CNC(=O)c2ccc3c(c2)S(=O)(=O)c2ccccc2C3=O)cc1,inactive
7,Cc1cccc(OCC(=O)N(Cc2ccc(C(C)C)cc2)Cc2ccco2)c1C,20.6 µM (active)
8,CN(C)S(=O)(=O)N1CCN(c2ccc([N+](=O)[O-])cc2)CC1,inactive
9,CCCCC(NS(=O)(=O)c1ccc(C)cc1)C(=O)Oc1ccc2c3c(c(=O)oc2c1)CCC3 (configuration not stated),inactive
10,COc1cc(NS(=O)(=O)c2ccc(NC(=O)c3ccc([N+](=O)[O-])cc3)cc2)ncn1,inactive
11,CN(CCC1CCOCC1)C(=O)CC1C(=O)NCCN1Cc1cccc(F)c1 (configuration not stated),inactive
12,CCOc1ccc(NC(=O)CCNC(=O)c2ccc(Br)cc2)cc1,inactive
13,COc1ccc(-c2cc(-c3ccccc3)nc3c2COc2ccc(Cl)cc2-3)cc1,inactive
14,COc1ccccc1OCCNC(=O)C(CCSC)NC(=O)COc1ccccc1 (configuration not stated),inactive
15,Cc1ccc(CNC(=O)COc2ccc3c(c2)CCC3)cc1,inactive
16,Cc1cccc(N2CCN(C(=O)COCc3cc(-c4ccc5c(c4)OCO5)on3)CC2)c1C,inactive
17,O=S(=O)(c1ccc(Br)cc1)n1ccc2ccccc21,18.4 µM (active)
18,COc1ccc(N2C(=O)C3CCCN3C2c2cc(OC)c(OC)cc2OC)cc1 (configuration not stated),inactive
19,CSCCC(NS(=O)(=O)/C=C/c1ccccc1)C(=O)N1CCC(C)CC1 (configuration not stated),inactive
20,Cc1cc(NC(=O)CCC(=O)N(CC(=O)NC2CCCC2)c2ccc(F)cc2)no1,inactive
21,O=C(c1ccccn1)c1ncc(C(F)(F)F)cc1Cl,inactive
22,COc1ccc(-c2cn3nc(N4CCCC(C(=O)NCCCOC(C)C)C4)sc3n2)cc1 (configuration not stated),18.4 µM (active)
23,O=C(CN1C(=O)/C(=C\c2ccccc2F)SC1=S)Nc1nc2ccccc2s1,inactive

row,Compound,Potency
1,C/C(=N/NC(=O)c1cc(Cl)ccc1O)C12CC3CC(CC(C3)C1)C2,inactive
2,Cc1cc(NS(=O)(=O)c2ccccc2)no1,inactive
3,O=C1C2C3C=CC(C3)C2C(=O)N1c1ncc([N+](=O)[O-])s1 (configuration not stated),inactive
4,COC(=O)c1ccccc1C(=O)NCc1nc(N2CCCC2)c2cccc(C)c2n1,inactive
5,COc1ccc(/C=C/C(=O)OCC(=O)N2CCN(S(=O)(=O)c3ccc(C)cc3C)CC2)cc1OC,20.6 µM (active)
6,O=C(CNc1ccccc1N1CCCC1=O)Nc1cc(Cl)ccc1-n1cncn1,inactive
7,C[C@H]1[C@H]2c3nc4ccccc4n3C[C@H]1ON2C1CCCCC1,inactive
8,CCCCN(C)C(=O)C1CCN(Cc2ccccn2)CC1,inactive
9,CCCCn1nnnc1C1(C)CCC(=O)N1Cc1ccc(OC)c(OC)c1 (configuration not stated),inactive
10,COc1cc(=O)n2c(c1C(=O)NC(C)c1ccco1)CCN(C(=O)c1cn3ccc(C)cc3n1)CC2 (configuration not stated),inactive
11,Cc1ccc(-c2n[nH]c(=S)n2/N=C/c2cc3c(cc2[N+](=O)[O-])OCO3)cc1,inactive
12,CCCC1C(c2ccccc2)C(C#N)(C#N)C2(C#N)CC1(N)NC2=O (configuration not stated),inactive
13,Cc1cccc(NC(=O)c2nc(S(=O)(=O)Cc3ccccc3)ncc2Cl)c1,2.06 µM (active)
14,COc1ccc(-c2cc(C)nc3nc(N)nn23)cc1,inactive
15,CCCC(=O)Nc1cccc(-c2cn3ccsc3n2)c1,inactive
16,O=C(CN1CCN(c2ccccc2F)CC1)c1ccc2c(c1)OCO2,inactive
17,CCOC(=O)c1c(NC(=O)CSc2cn(CCNC(=O)c3cccc(C(F)(F)F)c3)c3ccccc23)sc2c1CCC2,inactive
18,Fc1ccccc1Cc1ccc(Cl)nn1,inactive
19,CCOC(=O)C1=C(CC)Nc2ccccc2N=C1N,inactive
20,O=c1cc(O)nc(SCc2ccccc2Cl)[nH]1,inactive
21,O=S(=O)(NN=C1CCCCCCC1)c1ccc(Br)cc1,inactive
